High-throughput results (PubChem BioAssay)
Many of the other results were omitted from the sample, so hits are more common in it than they were.
FBPA Giardia inh: inhibitors of Giardia lamblia fructose-1,6-bisphosphate aldolase; A8B2U2; purified Giardia FBPA; Potency, µM (doses to about 59.6 µM), for inactives: top-dose activity, negative = inhibition, most hits filed as inhibitors; actives 0.71% (n = 290,000); AID 2451; also: potency is read from the fitted curve at half-maximal effect; % is scaled to controls: 0 for no effect and ±100 for the full control effect; nearly all actives have a fitted effect of over 55% in size
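40 nM FBPA preincubated 10 min at RT with compound (up to 57.5 uM final), then substrate plus GAPDH/TPI/NAD/arsenate coupling and diaphorase/resazurin added. Fluorescence read after 20 min at RT, 525/598 nm.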
LmPK inh: inhibitors of Leishmania mexicana pyruvate kinase; purified LmPK, Kinase-Glo ATP luminescence, 1 h; Potency, µM (top dose mostly 57.5 µM), inactives show at the highest dose activity change, negative = inhibition, usual class: inhibitors; actives 0.37% (n = 290,000); Q27686; also: potency is read from the fitted curve at half-maximal effect; % is scaled to controls: 0 for no effect and ±100 for the full control effect
Target sequence (Q27686 whole entry, looked up): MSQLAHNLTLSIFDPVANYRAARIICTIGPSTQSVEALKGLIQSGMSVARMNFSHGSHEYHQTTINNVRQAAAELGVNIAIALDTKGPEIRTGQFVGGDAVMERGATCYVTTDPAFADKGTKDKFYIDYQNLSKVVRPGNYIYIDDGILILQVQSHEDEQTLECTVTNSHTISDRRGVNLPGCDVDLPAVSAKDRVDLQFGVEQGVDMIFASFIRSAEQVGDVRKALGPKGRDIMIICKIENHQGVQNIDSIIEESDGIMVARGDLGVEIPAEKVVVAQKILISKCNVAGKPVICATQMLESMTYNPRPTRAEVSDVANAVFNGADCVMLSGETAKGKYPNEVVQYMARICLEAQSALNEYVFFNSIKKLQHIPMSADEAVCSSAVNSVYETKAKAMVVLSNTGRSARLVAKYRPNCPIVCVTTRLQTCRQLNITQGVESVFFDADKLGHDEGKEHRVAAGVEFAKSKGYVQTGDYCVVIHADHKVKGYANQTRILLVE
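Screened at intermediate enzyme activity to detect both inhibitors and activators: LmPK at 0.1 nM, with a 0.5 nM enzyme column as activation reference. PEP 0.5 mM, ADP 0.1 mM; ATP detected by luminescence after 1 h.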
Shiga toxin inh: inhibitors of Shiga toxin in Vero cells. Vero cells, Shiga toxin protein synthesis inhibition reporter. inhibition, % at 38.7 µM. actives 9.2% (n = 290,000). AID 2315; in the data active = inhibition mostly above about 28%, no sharp cut-off; inactive = mostly below about 43%; also: 0% is about no effect
RE007 growth inh: less growth of the S. pombe RE007 Vpr strain; Potency, µM (titrated, usually from 92.2 µM), inactives show at the highest dose activity change, negative = less growth, most hits filed as inhibitors; AID 651644; actives 0.21% (n = 360,000); S. pombe RE007 Vpr strain, BacTiter-Glo ATP luminescence, 24 h; active = well fitted falling curve with a large enough effect; inconclusive = small, poorly fitted or top-dose-only effect; inactive = no such curve, though single readings can be large or run the other way; also: potency is read from the fitted curve at half-maximal effect; % is scaled to controls: 0 for no effect and ±100 for the full control effect; nearly all actives have a fitted effect of over 50% in size
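Fission yeast strain RE007, carrying one chromosomally integrated HIV-1 vpr copy, was seeded at OD 0.01 in PMG+AL medium with 23 nL pinned compound. After 24 h at 30 °C and 99% humidity, viability was read by BacTiter-Glo luminescence.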
Tb PYK inh: T. brucei pyruvate kinase inhibition; AID 624173; actives 0.12% (n = 410,000); Potency, µM (highest dose often 76.8 µM), for inactives: top-dose activity, negative = inhibition, usual class: inhibitors; TbPYK enzyme, Kinase-Glo Plus ATP luminescence, 45 min; Q57TT1; also: potency is read from the fitted curve at half-maximal effect; % is scaled to controls: 0 for no effect and ±100 for the full control effect; nearly all actives have a fitted effect of over 50% in size
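Glycolytic pyruvate kinase of T. brucei was incubated with substrate, test compound and 130 uM ADP for 45 minutes at room temperature. Luminescent Kinase-Glo Plus signal was measured after 10 minutes.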
Cycloheximide cs: affects cycloheximide protein synthesis inhibition readout, counter-screen; cell reporter, cycloheximide protein synthesis inhibition counterscreen; max response, %; actives 12% (n = 300,000); AID 2314; in the data active = max response mostly above about 13%, no sharp cut-off; inactive = mostly below about 14%; also: read at 38.3 µM for the half of the compounds with a filed dose; 0% is about no effect
Numbers without * were called inactive; ? = inconclusive; · = not tested or not shown; [ ] = another dose, or the depositor's remark. Unless noted, calls follow the shape of the dose curve; as a rule, active = well fitted curve in the direction sought with a large enough effect; inconclusive = small, poorly fitted or top-dose-only effect, or another doubt; inactive = no such curve, though single readings can be large; an effect the other way counts as inactive or inconclusive.

SMILES	FBPA Giardia inh	LmPK inh	Shiga toxin inh	RE007 growth inh	Tb PYK inh	Cycloheximide cs
CCC(NC(=O)CCCc1ccccc1)c1ccccc1 (configuration not stated)	1%	2%	0	·	-9%	-2
O=C(Nc1ccccc1OC(F)F)c1ccc(F)cc1	1%	-2%	12	-18%	8%	8
COc1ccc(/C=C2/CCC(CN3CCOCC3)C2=O)cc1 (configuration not stated)	·	·	·	7.9µM*	?	·
CCC(C)NC(=O)C1CCC(CNS(=O)(=O)c2ccc(Cl)cc2)CC1 (configuration not stated)	·	·	·	·	-11%[15.4 µM]	·
Cn1c(=O)c2sccc2n2c(CCC(=O)Nc3ccc(F)cc3)nnc12	·	·	·	·	1%	·
COc1ccc(Cl)cc1NC(=O)c1oc2ccc(S(=O)(=O)N3CCCCC3)cc2c1C	·	·	·	·	3%	·
CC(C)(C)c1ccc(C(=O)N2CCCC2)s1	2%	-9%	51*	-8%	2%	26*
O=C(Nc1ccc(Br)cc1)c1cc(S(=O)(=O)N2CCc3ccccc32)ccc1F	·	·	·	·	11%	·
c1cn(-c2cc(-c3ccc4c(c3)OCO4)ncn2)cn1	-13%	·	·	·	·	·
Cc1nn(-c2ccc(F)cc2)c(Cl)c1/C=N/NC(=O)c1ccc(O)cc1	3%	4%	61*	-17%	4%	20*
O=C(NC1CCCCC1)N1CCCC(c2nc(-c3cccs3)no2)C1 (configuration not stated)	·	-1%	18	1%	0%	-2
Cn1c(-c2ccccc2)cnc1NCc1ccccc1	?	-4%	·	7%	6%	11*
O=C(Cc1ccccc1)Nc1nnc2n1CCS2	·	·	·	·	1%	·
O=C(COc1ccccc1Cl)Nc1ccccc1C(=O)N1CCOCC1	5%	4%	29	6%	-21%	18*
O=C(Cc1csc(N2CCOCC2)n1)N/N=C/c1ccc(O)c(O)c1O	7.9µM*	-2%	-13	12%	-4%	9
CNc1nc(C)nc(N/N=C/c2ccccc2)n1	-26%	0%	53	-7%	-1%	28*
C/C(=N\NC(=O)c1c(Cl)c(C)nn1C)c1cccc(NC(=O)C2CCCC2)c1	7%	2%	38	16%	0%	14*
Cc1cccc(-n2c(=O)c3ccccc3n(Cc3ccc(F)cc3)c2=O)c1	·	·	·	·	-4%	·
Cc1nn(CC(=O)N2CCCCC2)c(=O)c2cc3occc3n12	·	·	·	·	0%	·
CCn1ccc(C(=O)Nc2ccc(Cl)cn2)n1	2%	-4%	80	-5%	1%	39*
Cc1cc(-c2ccccc2)nc(N/N=C/c2ccco2)n1	-2%	-3%	85*	-2%	?	36*
O=c1c2ccccc2nc2ccc(NCc3ccco3)nn12	-10%	2%	56*	30%	8%	51*
Cc1cc(OCC(=O)OCC(=O)NC2CCCC2)ccc1Cl	·	·	·	18%	-2%	·
COc1cccc(OC)c1-c1nn2c(-c3ccco3)nnc2s1	-2%	-2%	200*	1%[3.69 µM]	·	56*
CCCCOC(=O)n1c(=O)oc2ccccc21	0%	1%	44	-3%	9%	26*
SMILES	FBPA Giardia inh	LmPK inh	Shiga toxin inh	RE007 growth inh	Tb PYK inh	Cycloheximide cs
CC(=O)Nc1ccc2nc(NC(=O)COc3ccccc3C)sc2c1	3%	14%	35	1%	-1%	50*
Cc1cc(NC(=O)NCc2ccc3c(c2)CCN3C(=O)c2ccccc2)ccc1Br	·	·	·	·	8%	·
COCc1cc(S(=O)c2ccc(Cl)cc2)nc(C)n1 (configuration not stated)	0%	2%	21	-11%	-21%	16*
O=C(N/N=C/c1ccc([N+](=O)[O-])s1)C(O)c1ccccc1 (configuration not stated)	?	-3%	14	-8%	-2%	16*
CN1CCN(C(=O)/C=C/c2ccc([N+](=O)[O-])o2)CC1	-16%	-1%	29*	·	-4%	19*
CC1=CCC2C(=O)N(c3ccc4ccccc4n3)C(=O)C2C1 (configuration not stated)	-1%	-2%	-33	-13%	2%	9.4*
O=C1c2ccccc2C(=O)N1CCOc1cccc(Br)c1	·	-4%	52*	3%	-8%	28*
Cc1ccc(C)n1-c1cccc(C(=O)O)c1	-25%	17%	-3	·	·	-3
Cc1ccc(N=Cc2c(C)[nH]n(-c3nc4ccccc4[nH]3)c2=O)cc1	16%	25µM*	1	3.2µM*	?	5
Cc1cccc2nc(CSc3nc4ccccc4[nH]3)cn12	-4%	-3%	24	-10%	-3%	13
C=C(C)C1CC=C(C)/C(=N\NC(=S)Nc2ccc(C)cc2)C1 (configuration not stated)	10%	4%	54*	·	2%	23*
CC(=O)OC1CC(OC2C(O)CC(OC3C(O)CC(O[C@H]4CC[C@]5(C)C6CC[C@]7(C)[C@@H](C8=CC(=O)OC8)[C@@H](O)C[C@]7(O)[C@@H]6CC[C@@H]5C4)OC3C)OC2C)OC(C)C1OC1OC(CO)C(O)C(O)C1O (some centres not stated)	·	·	·	·	1%	·
O=C(c1ccco1)N1CCN(C(=O)c2ccco2)CC1	·	·	·	5%	4%	·
O=C(CCS(=O)(=O)c1ccccc1Cl)NC1CCCCCC1	·	·	·	-9%	6%	·
COCc1ccc(C(=O)NC2CCCc3c2cnn3-c2ccc(C)c(C)c2)o1 (configuration not stated)	-11%	10%	93	-7%	4%	26*
CC[C@H](C)/C=C(C)/C=C/C1=CC2=C(Cl)C(=O)[C@@](C)(OC(C)=O)C(=O)C2=CO1	·	·	·	?	-13%	·
O=C(Nc1ccccc1)N1CC=C(c2ccccc2)CC1	-25%	-7%	80*	·	·	36*
Oc1ccc(-c2nnc(SCC3CCCCC3)o2)cc1	13%	2%	82*	-4%	-6%	22*
Cc1ccc(NC(=O)c2cncc(Br)c2)nc1	·	-4%	79*	0%	0%	28*
Nc1ccccc1OCCOc1ccccc1N	-1%	-3%	31	15%	3%	20*
O=C1CCc2c(ccc3ccccc23)O1	0%	·	·	·	·	·
O=C(C=Cc1ccccc1Cl)c1ccccc1	·	·	·	-13%	-5%	·
